# Literature values in PubChem BioAssay AID977611.
# Out of some 3,900 compounds screened, about 3,900 (100%) were called active. Cut-off not given; nearly all actives show Kd up to about 4200 µM. The set was probably picked from earlier hits. Some of the results follow. Starred links: 1 amine or outer side, 2 acyl side, 3 side chain; linkers in the order of their positions; H or OH if unused. *1 amine or outer side, *2 acyl side, *3 side chain or, on linkers, in order; H or OH if unused. Where a SMILES comes first, the peptide text is derived from it. Non-standard residues stand in square brackets, D forms with d. Square brackets hold non-standard residues; d marks the D form. Residues, ends and D or L forms follow the SMILES beside them. Peptide text beside a SMILES is read from it. [ ]: non-standard residue; d: D form. X1 = O=C([C@H](Cc1ccc(OS(O)(O)O)cc1)N[*:1])[*:2]; Thr(P(OH)3+) = C[C@@H](O[P+](O)(O)O)[C@H](N)C(=O)O
# Assay: PubChem AID 977611
# Settings: PDB protein-ligand complexes, literature Kd
compound,measurement,setting,value
H-MRYGQSPNM-OH,Kd,"protein: Protein HTP-2, PDB entry 4tzn",0.3 µM (active)
H-EPQYEEIPIYL-OH,Kd,"protein: P56 LCK Tyrosine kinase, PDB entry 1lcj",0.001 µM (active)
NCC(=O)N[C@@H](CCCN=C(N)N)C(=O)NCC(=O)N[C@@H](CC(=O)O)C(=O)N[C@@H](CO)C(=O)N1CCC[C@H]1C(=O)O,Kd,"protein: Integrin alpha 5-beta 1, PDB entry 4wk2",0.115 µM (active)
CC[C@H](C)[C@H](NC(=O)[C@H](CCC(=O)O)NC(=O)[C@H](CC(C)C)NC(=O)[C@@H](NC(=O)[C@H](CC(=O)O)NC(=O)[C@@H]1CCCN1C(=O)[C@H](CC(=O)O)NC(=O)[C@@H](N)CC(N)=O)[C@@H](C)O[P+](O)(O)O)C(=O)N[C@@H](Cc1ccc(O)cc1)C(=O)N[C@@H](CO)C(=O)O (H-NDPD[Thr(P(OH)3+)]LEIYS-OH),Kd,"protein: Serine/threonine-protein kinase RAD53, PDB entry 2a0t",15 µM (active)
O=C1CCN([C@H]2C[C@H](O)[C@@H](CO[P+](O)(O)O)O2)C(=O)N1,Kd,"protein: Thymidylate synthase, PDB entry 4knz",8.5 µM (active)
CC[C@H](C)[C@H](NC(=O)[C@H](Cc1ccc(O[P+](O)(O)O)cc1)NC(=O)[C@H](CC(=O)O)NC(=O)[C@@H](N)CC(N)=O)C(=O)N[C@@H](CC(=O)O)C(=O)N[C@@H](CC(N)=O)C(=O)N1CCC[C@H]1C(=O)O (H-ND[X1]IDNP-OH),Kd,"protein: E3 ubiquitin-protein ligase CBL, PDB entry 3bun",0.61 µM (active)
CC(C)C[C@H](NC(=O)[C@@H](N)CC(=O)O)C(=O)N[C@@H](Cc1ccc(O[P+](O)(O)O)cc1)C(=O)N[C@@H](CC(=O)O)C(=O)N[C@@H](Cc1ccc(O[P+](O)(O)O)cc1)C(=O)N[C@@H](Cc1ccc(O[P+](O)(O)O)cc1)C(=O)N1CCC[C@H]1C(=O)O,Kd,"protein: THROMBIN, LIGHT CHAIN & THROMBIN, HEAVY CHAIN, PDB entry 4ch2",1.03 µM (active)
H-NELNNNAP-OH,Kd,"protein: SPRY DOMAIN-CONTAINING SOCS BOX PROTEIN 1, PDB entry 2jk9",0.15 µM (active)
CC(C)C[C@H](N)C(=O)N[C@@H](Cc1ccc(O[P+](O)(O)O)cc1)C(=O)N[C@@H](CC(=O)O)C(=O)O,Kd,"protein: THROMBIN, LIGHT CHAIN & THROMBIN, HEAVY CHAIN, PDB entry 4ch8",1.03 µM (active)
NC(=O)CC[C@H](NC(=O)[C@@H](N)Cc1cnc[nH]1)C(=O)N[C@@H](Cc1ccc(O[P+](O)(O)O)cc1)C(=O)N[C@@H](Cc1ccc(O[P+](O)(O)O)cc1)C(=O)N[C@@H](CC(N)=O)C(=O)N[C@@H](CC(=O)O)C(=O)N[C@@H](Cc1ccccc1)C(=O)N1CCC[C@H]1C(=O)O (H-HQ[X1][X1]NDFP-OH),Kd,"protein: Grb2 SH2 domain, pY-Clamp Shc1_pY239/240, PDB entry 4jmh",0.0021 µM (active)
NC1C=CN([C@@H]2O[C@H](CO[P+](O)(O)O[C@H]3[C@@H](O)[C@H](n4cnc5c4NC(N)NC5=O)O[C@@H]3CO[P+](O)(O)O[C@H]3[C@@H](O)[C@H](n4cnc5c4NC(N)NC5=O)O[C@@H]3CO[P+](O)(O)O[C@H]3[C@@H](O)[C@H](n4cnc5c4NC(N)NC5=O)O[C@@H]3CO[P+](O)(O)O)[C@@H](O[P+](O)(O)O)[C@H]2O)C(=O)N1 (stereo partly drawn),Kd,"protein: Heat resistant RNA dependent ATPase, PDB entry 4i67",0.45 µM (active)
NC1NC(=O)c2ncn([C@H]3CC[C@@H](CO[P+](O)(O)O[P+](O)(O)O[P+](O)(O)O)O3)c2N1 (stereo partly drawn),Kd,"protein: DNA polymerase X from Thermus thermophilus HB8, PDB entry 3au6",0.012 µM (active)
NC1NC(=O)c2ncn([C@@H]3O[C@H](CO[P+](O)(O)O[P+](O)(O)O)[C@@H](O)[C@H]3O)c2N1 (stereo partly drawn),Kd,PDB entry 4lps,1.8 µM (active)
same,Kd,"protein: Atlastin-1, PDB entry 4ido",11.6 µM (active)
same,Kd,"protein: Methylmalonyl-CoA mutase accessory protein, PDB entry 4jyc",0.2 µM (active)
same,Kd,"protein: Ras-related protein Rab-8A with Guanine nucleotide exchange factor GRAB, PDB entry 4li0",0.26 µM (active)
same,Kd,"protein: Ras-related protein Rab-8A, PDB entry 4lhv",0.0001 µM (active)
NC1NC(=O)c2ncn([C@@H]3O[C@H](CO[P+](O)(O)O[P+](O)(O)O[P+](O)(O)O)[C@@H](O)[C@H]3O)c2N1 (stereo partly drawn),Kd,"protein: ADP-ribosylation factor 6, PDB entry 4kax",17 µM (active)
NC1NC(=O)c2ncn([C@@H]3O[C@H](CO[P+](O)(O)O[P+](O)(O)N[P+](O)(O)O)[C@@H](O)[C@H]3O)c2N1 (stereo partly drawn),Kd,"protein: Atlastin-1, PDB entry 4idn",5.77 µM (active)
same,Kd,"protein: GTPASE IMAP FAMILY MEMBER 7, PDB entry 3zjc",9 µM (active)
same,Kd,"protein: Methylmalonyl-CoA mutase accessory protein, PDB entry 4jyb",0.11 µM (active)
O=C(O)c1c[nH]c2ccccc12,Kd,"protein: INTEGRASE, PDB entry 4ahu",5400 µM (active)
O=C(O)CCc1c[nH]c2ccccc12,Kd,"protein: Protease (Q7K, L33I, L63I, C67A, C95A mutation), PDB entry 4ejl",7.2 µM (active)
CSCC[C@H](NC(=O)CNC(=O)[C@@H](N)C(C)C)C(=O)N[C@@H](Cc1cnc[nH]1)C(=O)N[C@@H](CO[P+](O)(O)O)C(=O)N[C@@H](CCCCN)C(=O)NCC(=O)N[C@H](C(=O)N[C@@H](CCC(N)=O)C(=O)N[C@H](C(=O)O)[C@@H](C)O)[C@@H](C)O,Kd,"protein: DYNEIN LIGHT CHAIN 1, CYTOPLASMIC, PDB entry 3zkf",0.96 µM (active)
H-VGMHSKGTQTA-OH,Kd,"protein: DYNEIN LIGHT CHAIN 1, CYTOPLASMIC, PDB entry 3zke",0.16 µM (active)
NCc1csc(-c2cccs2)n1,Kd,"protein: CATIONIC TRYPSIN, PDB entry 4aba",153 µM (active)
Cc1noc(C)c1-c1cc(NS(=O)(=O)c2ccccc2)cc(C(=O)O)c1,Kd,"protein: ATPase family AAA domain-containing protein 2 ATAD2A bromodomain, PDB entry 4tu4",175 µM (active)
O=C(O)c1cccc2ccoc12,Kd,"protein: INTEGRASE, PDB entry 4ahs",6400 µM (active)
O=C(O)Cc1cc(O)ccc1O,Kd,"protein: HOMOGENTISATE 1,2-DIOXYGENASE, PDB entry 4aq6",15.8 µM (active)
CC(C)C[C@H](NC(=O)[C@H](CC(C)C)NC(=O)CNC(=O)[C@@H](NC(=O)[C@H](CC(=O)O)NC(=O)[C@H](CC(=O)O)NC(=O)[C@H](Cc1ccc(OS(O)(O)O)cc1)NC(=O)[C@H](Cc1ccc(OS(O)(O)O)cc1)NC(=O)[C@H](CO)NC(=O)[C@@H](NC(=O)[C@@H](NC(=O)CNC(=O)[C@H](Cc1ccccc1)NC(=O)[C@@H](NC(=O)[C@H](CCC(=O)O)NC(=O)[C@@H](N)C(C)C)[C@@H](C)O)[C@@H](C)O)[C@@H](C)O)C(C)C)C(=O)O (H-VETFGTTS[X1][X1]DDVGLL-OH),Kd,"protein: CC chemokine (CCL11/ eotaxin-1), PDB entry 2mpm",1.3 µM (active)
H-AFFAQLQLDAETGEFL-OH,Kd,"protein: Kelch-like ECH-associated protein 1, PDB entry 2flu",0.02 µM (active)
CC(C)C[C@H](NC(=O)[C@@H](N)CO)C(=O)N[C@@H](CCC(=O)O)C(=O)N[C@H](C(=O)N[C@H](C(=O)N[C@@H](CCC(=O)O)C(=O)N[C@@H](C)C(=O)N[C@@H](CC(=O)O)C(=O)N[C@@H](C)C(=O)N[C@H](C(=O)N[C@@H](Cc1ccccc1)C(=O)N[C@H](C(=O)N[C@@H](CCC(N)=O)C(=O)O)C(C)C)[C@@H](C)O)[C@@H](C)O[P+](O)(O)O)C(C)C (H-SLEV[Thr(P(OH)3+)]EADATFVQ-OH),Kd,"protein: FHA1 Domain of Rad53, PDB entry 1k3q",0.3 µM (active)
CC(C)C[C@H](NC(=O)[C@H](Cc1ccccc1)NC(=O)[C@H](CCC(=O)O)NC(=O)[C@H](C)NC(=O)[C@@H](NC(=O)[C@H](CC(C)C)NC(=O)[C@H](CCC(=O)O)NC(=O)[C@H](CC(=O)O)NC(=O)[C@H](CCC(=O)O)NC(=O)[C@H](CO)NC(=O)[C@H](C)N)C(C)C)C(=O)N[C@@H](CCC(N)=O)C(=O)N[C@@H](CC(=O)O)C(=O)N[C@@H](CCC(N)=O)C(=O)N[C@@H](CC(N)=O)C(=O)O (H-ASEDELVAEFLQDQN-OH),Kd,"protein: PEROXISOMAL MEMBRANE PROTEIN PEX14, PDB entry 4bxu",0.1 µM (active)
